# Laboratory results as given in PubChem BioAssay AID1159580 (chemical genetic matrix, 2015).
# The campaign covered roughly 5,500 compounds. About 2,000 (36%) were called active. Not shown: some 18% with an inconclusive outcome. This is one part of the list. A number with no mark means an inactive call. Cut-off read from the data, not from the text of the source: active = normalized growth mostly below about 0.91 (no sharp cut-off); inconclusive = no clear call, values can overlap the other calls; inactive = mostly above about 0.92.
# Experiment: chemical genetic growth profiling, strain panel (AID 1159580);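 note: tested at 20 µM; growth read once vehicle control cultures reached saturation at 30 °C; 1 = growth at the plate median or of vehicle wells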
# Conditions: growth OD
structure (smiles),measurement,setting,value
C=C/C(C)=C\CC1C(C)(O)CCC2C(C)(C)CCCC21C (stereo unspecified),normalized growth,"S. cerevisiae deletion strains, locus YAL013W, strain DEP1, stronger effect = lower value",0.143 (active)
same,normalized growth,"S. cerevisiae deletion strains, locus YBR021W, strain FUR4, stronger effect = lower value",0.64 (active)
same,normalized growth,"S. cerevisiae deletion strains, locus YBR229C, strain ROT2, stronger effect = lower value",0.316 (active)
same,normalized growth,"S. cerevisiae deletion strains, locus YCL029C, strain bik1, stronger effect = lower value",0.612 (active)
same,normalized growth,"S. cerevisiae deletion strains, locus YDL035C, strain GPR1, stronger effect = lower value",0.139 (active)
same,normalized growth,"S. cerevisiae deletion strains, locus YDL074C, strain BRE1, stronger effect = lower value",0.172 (active)
same,normalized growth,"S. cerevisiae deletion strains, locus YDL101C, strain DUN1, stronger effect = lower value",0.0723 (active)
same,normalized growth,"S. cerevisiae deletion strains, locus YDL134C, strain PPH21, stronger effect = lower value",0.0532 (active)
same,normalized growth,"S. cerevisiae deletion strains, locus YDL185W, strain tfp1, stronger effect = lower value",0.842 (active)
same,normalized growth,"S. cerevisiae deletion strains, locus YDL192W, strain arf1, stronger effect = lower value",0.0743 (active)
same,normalized growth,"S. cerevisiae deletion strains, locus YDR101C, strain arx1, stronger effect = lower value",0.429 (active)
same,normalized growth,"S. cerevisiae deletion strains, locus YDR150W, strain NUM1, stronger effect = lower value",0.289 (active)
same,normalized growth,"S. cerevisiae deletion strains, locus YDR162C, strain NBP2, stronger effect = lower value",0.0609 (active)
same,normalized growth,"S. cerevisiae deletion strains, locus YDR318W, strain mcm21, stronger effect = lower value",0.074 (active)
same,normalized growth,"S. cerevisiae deletion strains, locus YDR388W, stronger effect = lower value",0.121 (active)
same,normalized growth,"S. cerevisiae deletion strains, locus YDR502C, strain sam2, stronger effect = lower value",0.155 (active)
same,normalized growth,"S. cerevisiae deletion strains, locus YEL061C, strain CIN8, stronger effect = lower value",0.154 (active)
same,normalized growth,"S. cerevisiae deletion strains, locus YER110C, stronger effect = lower value",0.118 (active)
same,normalized growth,"S. cerevisiae deletion strains, locus YER155C, strain BEM2, stronger effect = lower value",0.237 (active)
same,normalized growth,"S. cerevisiae deletion strains, locus YER167W, strain BCK2, stronger effect = lower value",0.0638 (active)
same,normalized growth,"S. cerevisiae deletion strains, locus YGL078C, strain dbp3, stronger effect = lower value",0.626 (active)
same,normalized growth,"S. cerevisiae deletion strains, locus YGL086W, strain mad1, stronger effect = lower value",0.105 (active)
same,normalized growth,"S. cerevisiae deletion strains, locus YGL248W, strain PDE1, stronger effect = lower value",0.0559 (active)
same,normalized growth,"S. cerevisiae deletion strains, locus YGR078C, strain PAC10, stronger effect = lower value",0.0661 (active)
same,normalized growth,"S. cerevisiae deletion strains, locus YGR135W, strain pre9, stronger effect = lower value",0.115 (active)
same,normalized growth,"S. cerevisiae deletion strains, locus YGR229C, strain SMI1, stronger effect = lower value",0.0733 (active)
same,normalized growth,"S. cerevisiae deletion strains, locus YGR252W, strain gcn5, stronger effect = lower value",0.255 (active)
same,normalized growth,"S. cerevisiae deletion strains, locus YHR030C, strain SLT2, stronger effect = lower value",0.056 (active)
same,normalized growth,"S. cerevisiae deletion strains, locus YHR079C, strain IRE1 (second series), stronger effect = lower value",0.504 (active)
same,normalized growth,"S. cerevisiae deletion strains, locus YHR094C, strain hxt1, stronger effect = lower value",0.099 (active)
same,normalized growth,"S. cerevisiae deletion strains, locus YHR129C, strain ARP1, stronger effect = lower value",0.159 (active)
same,normalized growth,"S. cerevisiae deletion strains, locus YHR200W, strain rpn10, stronger effect = lower value",0.247 (active)
same,normalized growth,"S. cerevisiae deletion strains, locus YIL066C, strain RNR3, stronger effect = lower value",0.0635 (active)
same,normalized growth,"S. cerevisiae deletion strains, locus YIL073C, strain SPO22, stronger effect = lower value",0.12 (active)
same,normalized growth,"S. cerevisiae deletion strains, locus YIL125W, strain kgd1, stronger effect = lower value",0.128 (active)
same,normalized growth,"S. cerevisiae deletion strains, locus YIR030C, strain dcg1, stronger effect = lower value",0.136 (active)
same,normalized growth,"S. cerevisiae deletion strains, locus YJL095W, strain BCK1, stronger effect = lower value",0.0688 (active)
same,normalized growth,"S. cerevisiae deletion strains, locus YJL134W, strain LCB3, stronger effect = lower value",0.057 (active)
same,normalized growth,"S. cerevisiae deletion strains, locus YJL168C, strain set2, stronger effect = lower value",0.203 (active)
same,normalized growth,"S. cerevisiae deletion strains, locus YJL187C, strain SWE1 (second series), stronger effect = lower value",0.39 (active)
same,normalized growth,"S. cerevisiae deletion strains, locus YJR043C, strain POL32, stronger effect = lower value",0.258 (active)
same,normalized growth,"S. cerevisiae deletion strains, locus YJR075W, strain HOC1, stronger effect = lower value",0.1 (active)
same,normalized growth,"S. cerevisiae deletion strains, locus YKL009W, strain mrt4, stronger effect = lower value",0.833 (active)
same,normalized growth,"S. cerevisiae deletion strains, locus YKL068W, stronger effect = lower value",0.963
same,normalized growth,"S. cerevisiae deletion strains, locus YKL085W, strain MDH1 (second series), stronger effect = lower value",0.0898 (active)
same,normalized growth,"S. cerevisiae deletion strains, locus YKL085W, strain MDH1, stronger effect = lower value",0.0898 (active)
same,normalized growth,"S. cerevisiae deletion strains, locus YKL190W, strain CNB1, stronger effect = lower value",0.0889 (active)
same,normalized growth,"S. cerevisiae deletion strains, locus YKR001C, strain vps1, stronger effect = lower value",0.0677 (active)
same,normalized growth,"S. cerevisiae deletion strains, locus YLR039C, strain RIC1, stronger effect = lower value",0.111 (active)
same,normalized growth,"S. cerevisiae deletion strains, locus YLR058C, strain SHM2, stronger effect = lower value",0.0878 (active)
same,normalized growth,"S. cerevisiae deletion strains, locus YLR102C, strain apc9, stronger effect = lower value",0.186 (active)
same,normalized growth,"S. cerevisiae deletion strains, locus YLR262C, strain YPT6, stronger effect = lower value",0.121 (active)
same,normalized growth,"S. cerevisiae deletion strains, locus YLR268W, strain sec22, stronger effect = lower value",0.0849 (active)
same,normalized growth,"S. cerevisiae deletion strains, locus YLR330W, strain CHS5, stronger effect = lower value",0.057 (active)
same,normalized growth,"S. cerevisiae deletion strains, locus YLR342W, strain FKS1 (second series), stronger effect = lower value",0.0927 (active)
same,normalized growth,"S. cerevisiae deletion strains, locus YLR371W, strain rom2, stronger effect = lower value",0.0695 (active)
same,normalized growth,"S. cerevisiae deletion strains, locus YLR418C, strain cdc73, stronger effect = lower value",0.107 (active)
same,normalized growth,"S. cerevisiae deletion strains, locus YML016C, strain PPZ1, stronger effect = lower value",0.0581 (active)
same,normalized growth,"S. cerevisiae deletion strains, locus YML032C, strain rad52, stronger effect = lower value",0.621 (active)
same,normalized growth,"S. cerevisiae deletion strains, locus YML124C, strain tub3, stronger effect = lower value",0.184 (active)
same,normalized growth,"S. cerevisiae deletion strains, locus YMR078C, strain ctf18, stronger effect = lower value",0.0993 (active)
same,normalized growth,"S. cerevisiae deletion strains, locus YMR223W, strain ubp8, stronger effect = lower value",0.0709 (active)
same,normalized growth,"S. cerevisiae deletion strains, locus YMR263W, strain SAP30, stronger effect = lower value",0.153 (active)
same,normalized growth,"S. cerevisiae deletion strains, locus YMR307W, strain GAS1, stronger effect = lower value",0.127 (active)
same,normalized growth,"S. cerevisiae deletion strains, locus YNL067W, strain RPL9B, stronger effect = lower value",0.421 (active)
same,normalized growth,"S. cerevisiae deletion strains, locus YNL128W, strain TEP1, stronger effect = lower value",0.0735 (active)
same,normalized growth,"S. cerevisiae deletion strains, locus YNL153C, strain GIM3, stronger effect = lower value",0.215 (active)
same,normalized growth,"S. cerevisiae deletion strains, locus YNL233W, strain BNI4, stronger effect = lower value",0.0602 (active)
same,normalized growth,"S. cerevisiae deletion strains, locus YNL250W, strain rad50, stronger effect = lower value",0.894 (active)
same,normalized growth,"S. cerevisiae deletion strains, locus YNL271C, strain bni1, stronger effect = lower value",0.336 (active)
same,normalized growth,"S. cerevisiae deletion strains, locus YNL298W, strain CLA4, stronger effect = lower value",0.611 (active)
same,normalized growth,"S. cerevisiae deletion strains, locus YNL307C, strain MCK1, stronger effect = lower value",0.072 (active)
same,normalized growth,"S. cerevisiae deletion strains, locus YNL322C, strain KRE1, stronger effect = lower value",0.169 (active)
same,normalized growth,"S. cerevisiae deletion strains, locus YNR052C, strain pop2, stronger effect = lower value",0.527 (active)
same,normalized growth,"S. cerevisiae deletion strains, locus YOL006C, strain TOP1, stronger effect = lower value",0.128 (active)
same,normalized growth,"S. cerevisiae deletion strains, locus YOL012C, strain htz1",0.258
same,normalized growth,"S. cerevisiae deletion strains, locus YOL147C, strain pex11, stronger effect = lower value",0.152 (active)
same,normalized growth,"S. cerevisiae deletion strains, locus YOR061W, strain CKA2, stronger effect = lower value",0.05 (active)
same,normalized growth,"S. cerevisiae deletion strains, locus YOR069W, strain VPS5, stronger effect = lower value",0.078 (active)
same,normalized growth,"S. cerevisiae deletion strains, locus YOR136W, strain idh2, stronger effect = lower value",0.101 (active)
same,normalized growth,"S. cerevisiae deletion strains, locus YOR144C, strain elg1, stronger effect = lower value",0.423 (active)
same,normalized growth,"S. cerevisiae deletion strains, locus YOR184W, strain ser1, stronger effect = lower value",0.0788 (active)
same,normalized growth,"S. cerevisiae deletion strains, locus YOR316C, strain cot1, stronger effect = lower value",0.113 (active)
same,normalized growth,"S. cerevisiae deletion strains, locus YPL055C, strain LGE1, stronger effect = lower value",0.201 (active)
same,normalized growth,"S. cerevisiae deletion strains, locus YPL241C, strain CIN2, stronger effect = lower value",0.358 (active)
same,normalized growth,"S. cerevisiae deletion strains, locus YPR119W, strain clb2, stronger effect = lower value",0.079 (active)
same,normalized growth,"S. cerevisiae deletion strains, locus YPR141C, strain kar3, stronger effect = lower value",0.958
same,normalized growth,"S. cerevisiae deletion strains, locus YPR163C, strain tif3, stronger effect = lower value",0.0854 (active)
same,normalized growth,"S. cerevisiae deletion strains, locus YPR167C, strain met16, stronger effect = lower value",0.067 (active)
same,normalized growth,"S. cerevisiae deletion strains, strain wtn01, stronger effect = lower value",0.0803 (active)
same,normalized growth,"S. cerevisiae strains, strain wild type, stronger effect = lower value",0.125 (active)
